# Y pestis TopoI = blocks Yersinia pestis topoisomerase I activity | Y. pestis Topo-I cleavage product accumulation, plate reader | activity, % at 10 µM | hit rate 0.064% among 360,000; in the data active means activity above about 50%, passing the limit was not always enough; inconclusive means no clear call, values can overlap the other calls
# PfHsp40 rescue = compounds rescuing yeast from Plasmodium falciparum HSP40 toxicity; S. cerevisiae expressing PfHsp40, growth rescue, ATP luminescence; growth rescue, % at 12.5 µM; hit rate 0.68% among 340,000; in the data active means growth rescue above about 28%, passing the limit was not always enough; inconclusive means no clear call, values can overlap the other calls;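 further: yeast W303a lacking pdr1 and pdr3 grown in galactose medium; growth measured after three days at 30 °C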
# BJeLR lethal = BJeLR cell viability loss; hit rate 0.17% among 300,000; BJeLR (HRASV12) viability, CellTiter-Glo ATP luminescence, 48 h; inhibition, % (concentration not given with the values); in the data active means inhibition above about 50%; inconclusive means no clear call, values can overlap the other calls
# PrPC TRFRET = cell surface PrPC inhibition, primary TR-FRET screen; hit rate 0.43% among 370,000; AID 720596; TR-FRET read-out; inhibition, % at 13.8 µM; in the data active means inhibition above about 24%
# PrP UTR inh = inhibition of PrP 5' UTR reporter expression; AID 488862; inhibition, % (test concentration not listed); cell-based PrP 5' UTR mRNA reporter, plate reader; hit rate 0.35% among 340,000; in the data active means inhibition above about 52%
# CCHF vOTU inh-1 = CCHFV vOTU protease inhibition; Pep-AMC fluorescence; AID 651958; hit rate 0.55% among 370,000; inhibition, % at 11.5 µM
# CCHF vOTU inh-2 = confirmation of CCHF virus vOTU protease inhibitors; hit rate 17% among 1,900; inhibition, % at 11.5 µM; AID 686976; shares compounds with CCHF vOTU inh-1; Recombinant CCHFV vOTU, Pep-AMC fluorescence
# Hits are given with their value; n = inactive; u = inconclusive; x = no result shown. This is a sample that favours compounds with a hit; in the whole collection about 2% have one here. Unless noted, no stated cut-off is given here; in the data, active means inhibition above about 30%; inactive means the rest.
SMILES,Y pestis TopoI,PfHsp40 rescue,BJeLR lethal,PrPC TRFRET,PrP UTR inh,CCHF vOTU inh-1,CCHF vOTU inh-2
CCOC(=O)c1c2c(n(Cc3ccccc3)c1C)C(=O)C(=O)c1ccccc1-2,n,n,x,n,n,102,102
Cc1cc(N2CCNC[C@H]2C)ccc1N1CCN(Cc2ccccc2)[C@H](C)C1,x,x,x,n,x,n,x
C=CCc1ccc(OCCCNCc2ccccc2)c(OC)c1,n,n,n,n,n,31,n
O=S1(=O)c2c(NCc3ccco3)cccc2Oc2ccccc2CN1Cc1cn(Cc2ccccc2C(F)(F)F)nn1,x,x,x,n,x,n,x
O=C(CNC(=O)Cc1ccccc1)NCC(=O)OCC(=O)c1cccc2ccccc12,n,n,n,n,n,31,n
CCOC(=O)/C=C(\C)Sc1cc(O)c2ccccc2c1O,n,u,x,n,n,111,98
COC(=O)c1ccc(-c2nc(O)c(C)s2)cc1,n,n,n,n,n,n,x
O=C1N/C(=N/Nc2ccccc2)S/C1=C\c1ccccc1,n,n,n,n,n,32,n
CC(=O)c1ccc(NC(=S)Nc2cccc3cnccc23)cc1,n,n,n,n,n,39,81
CSc1cccc(NC(=O)c2cnn3ccccc23)c1,n,n,n,n,n,n,x
CCN1C(=O)/C(=C/c2ccc3c(c2)CCN3CCCCl)C(=O)NC1=S,n,n,n,n,n,n,x
CC(C)C[C@@H]1COc2cc(Br)ccc2S(=O)(=O)N1Cc1cn(Cc2ccc(Cl)cc2)nn1,x,x,x,n,x,n,x
Cc1cc(NS(=O)(=O)c2ccc(NC(=O)c3oc4ccccc4c3C)cc2)no1,n,n,n,n,n,31,n
Cc1ccc(C(=O)NC2(O)C(=O)c3ccccc3C2=O)cc1C,n,n,n,n,n,49,n
COc1cc(N)c2ncccc2c1Br,n,n,x,n,n,105,n
CCOCCCNC(=O)c1cc2c(s1)-c1ccccc1SC2,n,n,n,n,n,n,x
O=C1C2=C(c3ccccc31)[N+](=O)[C@@H]1CCCC[C@@H]1N2[O-],n,n,n,n,n,74,n
CC(C)CCOP(=O)(c1ccc(N(C)C)cc1)C(O)c1ccc(Cl)cc1Cl (stereo not given),n,n,n,n,n,41,n
CCN(CC)c1cc(Cl)c2nonc2c1N,n,n,n,n,n,n,x
COc1ccc(-c2noc(CCC(=O)O)n2)cc1,n,n,n,n,n,n,x
Oc1ccc(-c2nn[nH]n2)c2cccnc12,x,x,x,n,x,x,x
COc1ccccc1C(=O)N1CCCC(C)(C(=O)NS(=O)(=O)C2CC2)C1 (stereo not given),n,x,x,n,x,30,n
CCC(=O)NC1=C(Cl)C(=O)C(NC(=O)CC)=C(Cl)C1=O,n,n,x,n,n,97,n
Oc1ccccc1/C=N/Nc1nccnc1Cl,n,n,n,n,n,n,x
O=C(NCc1ccccc1)c1cccc(COc2cc(Cl)ccc2Cl)c1,n,n,n,n,n,n,x
SMILES,Y pestis TopoI,PfHsp40 rescue,BJeLR lethal,PrPC TRFRET,PrP UTR inh,CCHF vOTU inh-1,CCHF vOTU inh-2
COc1cc(/C=C(\C(=O)O)c2ccc(S(=O)(=O)N3CCCC3)s2)ccc1OCCC(C)C,n,n,x,n,n,32,n
Nc1ncnc(N)c1NC(=O)c1ccccc1,x,x,x,n,x,n,x
CC(C)(C)c1ccc(C(=O)Nc2cccc([N+](=O)[O-])c2)cc1,n,n,n,n,n,n,x
Oc1cc(CNCc2ccccc2)c(O)cc1CNCc1ccccc1,n,n,x,n,n,43,n
CCOC(=O)N=Nc1c2ccccc2c2nc3no[nH]c3nc12,n,116,54,n,n,59,86
C/C(=N\NC(=O)c1cc(O)ccc1O)c1cccc(NC(=O)c2cccc(Cl)c2)c1,n,n,n,n,n,32,n
O=C(COC(=O)c1ccc([N+](=O)[O-])s1)Nc1ccc(F)cc1,n,n,x,n,n,82,72
COc1ccc(OCC(=O)Nc2ccc(S(=O)(=O)Nc3cc(C)on3)cc2)cc1,n,n,n,n,n,n,x
COc1ccc(NS(=O)(=O)c2ccc(O)c(NC(=O)c3ccc(S(=O)(=O)N4CCCCCC4)cc3)c2)cc1,n,n,n,n,n,n,x
Cc1cccc(Nc2nc(N)c([N+](=O)[O-])c(N3CCN(C)CC3)n2)c1,n,n,n,n,n,n,x
COC(=O)C1(C(=O)OC)C[C@H](/C=C/c2ccccc2)N(Cc2ccccc2OC)[C@@H]1c1ccc(F)cc1,x,x,x,n,x,31,n
CCc1nc(SCC(=O)c2ccccc2)c2ccccc2n1,n,n,n,n,n,n,x
COc1ccc(NS(=O)(=O)c2ccc(O)c(NC(=O)c3ccc(S(=O)(=O)N4CCCC4)cc3)c2)cc1,n,n,n,n,n,34,n
Cc1nc2nc(-c3ccc(F)cc3)cn2nc1C,n,n,n,n,n,n,x
CC(=O)c1cc(-c2ccccc2)n(CC(=O)NCc2ccc(F)cc2)c1C,x,x,x,n,x,n,x
O=C(Cc1cn(Cc2ccccc2)c2ccccc12)Nc1ccc(Nc2cccnc2)c(Br)c1,x,x,x,n,x,n,x
CNc1ccc2nc3ccccc3[n+](C)c2c1,n,n,n,n,n,102,79
CC1=C(C(=O)OCC(C)C)C2(O)C(=O)c3ccccc3C2(O)N1 (stereo not given),n,n,n,n,n,30,n
CCCCN1CN2Cc3ccccc3C2CS1(=O)=O (stereo not given),x,x,x,n,x,n,x
COC(=O)[C@]12C[C@H](CC(=O)NCc3cccc(C(F)(F)F)c3)C(=O)N(Cc3ccc4c(c3)OCO4)C1=C[C@H](C(C)(C)C)O[C@@H]2C,x,x,x,n,x,34,n
C[C@@H]1CCN(C2CC2)S(=O)(=O)c2ccc(N3CC[C@@H](O)C3)cc2O1,x,x,x,n,x,n,x
CCOC(=O)CC[C@@H]1CC[C@]2(CCCN(Cc3nccs3)C2)O1,x,x,x,n,x,n,x
Cc1cc(C(=O)N/N=C/c2ccc([N+](=O)[O-])s2)c2ccccc2n1,n,n,n,n,n,31,n
COc1ccc2noc3c2c1C(=O)c1ccccc1-3,n,n,n,n,n,64,104
CC[n+]1c(/C=C(\C)SC)sc2ccccc21,n,n,n,n,n,n,x
COc1cc(C(=O)O[C@H]2CC(C)=CC[C@@]3(C)CC[C@@](O)(C(C)C)[C@H]23)ccc1O,n,n,n,n,n,38,n
O=C(O)/C(=C\c1ccccc1OC(F)F)c1ccc(-c2ccccc2)cc1,n,n,n,n,n,n,x
O=[N+]([O-])c1ccccc1-c1ccc(C(=S)N2CCCC2)o1,n,n,n,n,n,30,39
O=C(COC(=O)c1ccc([N+](=O)[O-])s1)Nc1cccc(S(=O)(=O)NC2=NCCCCC2)c1,n,n,n,n,n,58,35

# Assay outcomes deposited in PubChem by several laboratories.
